Compounds without any hit were thinned out: in the full panel of roughly 83,000, 20% have a hit.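 Percent growth is the endpoint: 0 to 100 indicates growth inhibition (40 means 60% inhibition), 0 means no net growth, and negative values indicate cell death.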 Calls of active or inactive are those of the source. The calls were made as follows: active = growth percent below 10; inactive = the rest.

One assay relates to UO-31 renal. As to the kind of experiment: NCI-60 one-dose screen, 48 h (100 = growth as untreated, 0 = no growth, -100 = all killed). Particulars: 10 µM unless noted.
Consider `COC(=O)[C@]12CC[C@@H](C)[C@H](C)[C@@H]1C1=CC[C@@H]3[C@@]4(C)C(C=O)=C[C@@](C)(COC(=O)c5ccco5)[C@@H]4C(=O)C[C@@]3(C)[C@]1(C)CC2`, for which the growth was 29.7% (inactive).

With `COc1cccc(C(=O)NCCNc2cc(-c3cn(-c4ccccc4)nc3-c3cccc(OC)c3)ccn2)c1`, the growth is 39.9% (inactive).

Regarding `O=C(O)C1CCC(=O)N1C(=O)OCc1ccccc1` (centres undefined), the growth is 88.7% (inactive).

With `Cc1cc(NCc2cc(Nc3ccnc4cc(Cl)ccc34)ccc2F)nc(N2CCCC2)n1`, the growth was -50.9% (active).

For `COC(=O)[C@]12CC[C@@H](C)[C@H](C)[C@@H]1C1=CC[C@@H]3[C@@]4(C)C(C=O)=C[C@@](C)(COC(=O)c5ccco5)C4=CC[C@@]3(C)[C@]1(C)CC2`, the growth is -55.3% (active).

As for `CC(CCc1ccc(Cl)c(Cl)c1)NCc1ccc(C(C)(C)C)cc1` (centres undefined), the growth is 78.6% (inactive).

As for `Cc1ccc2nc3ccccc3c(NCc3ccccc3)c2c1`, the growth is 18.3% (inactive).

On to `COc1cc(-c2nc(N3CCN(C)CC3)c3ccccc3n2)cc(OC)c1OC`, for which the growth was 45% (inactive).

With `CCn1c(C)nc2cc(C(N)=O)ccc21`, the growth is 91.5% (inactive).

For `CN(C)CC1C(=O)O[C@H]2[C@H]1CC/C(COC(=O)c1cc3ccccc3[nH]1)=C\CC[C@@]1(C)O[C@@H]21` (some centres undefined), the growth is -92.7% (active).

`CN1CCN(CCCOc2ccc3nc(Nc4ccc(F)c(F)c4)ccc3c2)CC1`: the growth is 47.4% (inactive).

Regarding `COc1cccc(-c2nn(-c3ccccc3)cc2-c2ccnc(NCCCNC(=O)c3cccc(C(F)(F)F)c3)c2)c1`, the growth is 10.9% (inactive).

For the compound `COc1ccc(-c2cc(-c3cc(OC)ccc3OC)nc(SCC(=O)c3ccccc3)c2C#N)cc1`, the growth was 81.9% (inactive).

As to `Cc1ccc(Cl)c(NS(=O)(=O)c2ccc(-c3cnc(C4CC4)o3)cc2)c1`, the growth was 44.3% (inactive).

For `COc1cccc(-c2nn(-c3ccccc3)cc2-c2ccnc(NCCNC(=O)c3ccccc3)c2)c1`, the growth is 49.7% (inactive).

Take `Cc1cc(N2CCCC2)nc(NCc2cc(Nc3ccnc4cc(Cl)ccc34)ccc2F)n1`: the growth is -59.1% (active).

As for `COc1cccc(-c2nn(-c3ccccc3)cc2-c2ccnc(NCCNC(=O)Nc3ccccc3)c2)c1`, the growth was 39% (inactive).

On to `CC(C)CCC[C@@H](C)[C@H]1CC[C@H]2[C@@H](Nc3ccc(O)cc3)CCC[C@]12C`, for which the growth was 7.74% (active).

Take `COc1cc(-c2nn(-c3ccccc3)cc2-c2ccnc(NCCNS(=O)(=O)c3ccc(Cl)cc3)n2)ccc1Cl`: the growth is 21.2% (inactive).

`CCCCn1c(=O)c2c(nc3n2CCCN3CCc2ccc(OCC(=O)NCCN(CC)CC)cc2)n(CCCC)c1=O`: the growth was 43.2% (inactive).

As for `COC(=O)CCC1=C(C)C2=NC1=CC1=NC(=CC3=NC(=Cc4[nH]c(/c(=C(/C)O)c4C)=C2)C(C(C)=O)=C3C)C(C)=C1CCC(=O)OC`, the growth is 100% (inactive).

Turning to `N[C@@H](CCCCNCC(=O)O)C(=O)O`, the growth was 91% (inactive).

As to `O=C(c1ccc(Nc2nccc(NCCCCNc3ccnc4cc(Cl)ccc34)n2)cc1)N1CCCCC1`, the growth was 73.9% (inactive).

Turning to `Cc1ccc(NCCN(C)C)c2c(=O)c3ccccc3sc12`, the growth was -30.5% (active).

Take `Cc1cc(NCCCCNc2ccnc3cc(Cl)ccc23)nc(Nc2ccc(C(=O)N3CCCC3)cc2)n1`: the growth is 75.4% (inactive).

As for `CC(C)(C)n1cc(-c2ccnc(NCCCNS(=O)(=O)c3ccccc3)c2)c(-c2ccccc2)n1`, the growth was 59% (inactive).

As for `Fc1ccc(CNc2c3ccccc3nc3ccccc23)cc1F`, the growth is 15.6% (inactive).

Regarding `c1c[nH]c(CNC2CCCCC2)c1`, the growth is 89.8% (inactive).

In the case of `COc1cccc(-c2nn(-c3ccccc3)cc2-c2ccnc(NCCNC(=O)Nc3cccc(C(F)(F)F)c3)c2)c1`, the growth is -21.9% (active).

For the compound `O=C(NCCCNc1cc(-c2cn(-c3ccccc3)nc2-c2cccc(O)c2)ccn1)c1ccc(F)cc1`, the growth was 27.1% (inactive).

With `Cc1cc(NCc2cc(Nc3ccnc4cc(Cl)ccc34)ccc2F)nc(Cl)n1`, the growth was 30% (inactive).

Regarding `NC(=O)c1ccc[n+](Cc2ccc(Cl)cc2Cl)c1`, the growth is 99.8% (inactive).

Consider `Cc1cc(Cl)nc(NCc2cc(Nc3ccnc4cc(Cl)ccc34)ccc2F)n1`, for which the growth is 44% (inactive).

Regarding `COc1ccc(-c2ccc3c(c2)sc2nc(-c4ccc(F)cc4)cn23)cc1`, the growth was 81% (inactive).

With `O=C(NCCCNc1cc(-c2cn(-c3ccccc3)nc2-c2cccc(O)c2)ccn1)c1ccccc1`, the growth is 22.6% (inactive).

For the compound `FC(F)(F)c1cc(Nc2ccc3cc(OCCCN4CCOCC4)ccc3n2)ccc1Cl`, the growth was 27.6% (inactive).

For `COC(=O)[C@]12CC[C@@H](C)[C@H](C)[C@@H]1C1=CC[C@@H]3[C@@]4(C)C(C=O)=C[C@@](C)(COC(C)=O)C4=CC[C@@]3(C)[C@]1(C)CC2`, the growth is -9.5% (active).

For the next assay, the system named is TK-10 renal. Described as above. Particulars: 10 µM unless noted.
`COC(=O)[C@]12CC[C@@H](C)[C@H](C)[C@@H]1C1=CC[C@@H]3[C@@]4(C)C(C=O)=C[C@@](C)(COC(=O)c5ccco5)[C@@H]4C(=O)C[C@@]3(C)[C@]1(C)CC2`: the growth is 29.7% (inactive).

Take `COc1cccc(C(=O)NCCNc2cc(-c3cn(-c4ccccc4)nc3-c3cccc(OC)c3)ccn2)c1`: the growth is 80.4% (inactive).

With `O=C(O)C1CCC(=O)N1C(=O)OCc1ccccc1` (centres undefined), the growth is 88.7% (inactive).

`Cc1cc(NCc2cc(Nc3ccnc4cc(Cl)ccc34)ccc2F)nc(N2CCCC2)n1`: the growth is -35.8% (active).

Turning to `COC(=O)[C@]12CC[C@@H](C)[C@H](C)[C@@H]1C1=CC[C@@H]3[C@@]4(C)C(C=O)=C[C@@](C)(COC(=O)c5ccco5)C4=CC[C@@]3(C)[C@]1(C)CC2`, the growth is 6.65% (active).

For `CC(CCc1ccc(Cl)c(Cl)c1)NCc1ccc(C(C)(C)C)cc1` (centres undefined), the growth was 78.4% (inactive).

Regarding `Cc1ccc2nc3ccccc3c(NCc3ccccc3)c2c1`, the growth is 75.3% (inactive).

As to `COc1cc(-c2nc(N3CCN(C)CC3)c3ccccc3n2)cc(OC)c1OC`, the growth was 94.1% (inactive).

With `CCn1c(C)nc2cc(C(N)=O)ccc21`, the growth was 98% (inactive).

For the compound `CN(C)CC1C(=O)O[C@H]2[C@H]1CC/C(COC(=O)c1cc3ccccc3[nH]1)=C\CC[C@@]1(C)O[C@@H]21` (some centres undefined), the growth was -89.2% (active).

As to `CN1CCN(CCCOc2ccc3nc(Nc4ccc(F)c(F)c4)ccc3c2)CC1`, the growth was 41.7% (inactive).

For `COc1cccc(-c2nn(-c3ccccc3)cc2-c2ccnc(NCCCNC(=O)c3cccc(C(F)(F)F)c3)c2)c1`, the growth was 26.9% (inactive).

For `COc1ccc(-c2cc(-c3cc(OC)ccc3OC)nc(SCC(=O)c3ccccc3)c2C#N)cc1`, the growth was 114% (inactive).

In the case of `Cc1ccc(Cl)c(NS(=O)(=O)c2ccc(-c3cnc(C4CC4)o3)cc2)c1`, the growth was 68.5% (inactive).

`COc1cccc(-c2nn(-c3ccccc3)cc2-c2ccnc(NCCNC(=O)c3ccccc3)c2)c1`: the growth is 90.1% (inactive).

Take `Cc1cc(N2CCCC2)nc(NCc2cc(Nc3ccnc4cc(Cl)ccc34)ccc2F)n1`: the growth is -56.7% (active).

Consider `COc1cccc(-c2nn(-c3ccccc3)cc2-c2ccnc(NCCNC(=O)Nc3ccccc3)c2)c1`, for which the growth was 73.8% (inactive).

Regarding `CC(C)CCC[C@@H](C)[C@H]1CC[C@H]2[C@@H](Nc3ccc(O)cc3)CCC[C@]12C`, the growth was 83% (inactive).

Consider `COc1cc(-c2nn(-c3ccccc3)cc2-c2ccnc(NCCNS(=O)(=O)c3ccc(Cl)cc3)n2)ccc1Cl`, for which the growth is 43% (inactive).

With `CCCCn1c(=O)c2c(nc3n2CCCN3CCc2ccc(OCC(=O)NCCN(CC)CC)cc2)n(CCCC)c1=O`, the growth is 71.7% (inactive).

On to `COC(=O)CCC1=C(C)C2=NC1=CC1=NC(=CC3=NC(=Cc4[nH]c(/c(=C(/C)O)c4C)=C2)C(C(C)=O)=C3C)C(C)=C1CCC(=O)OC`, for which the growth is 123% (inactive).

In the case of `N[C@@H](CCCCNCC(=O)O)C(=O)O`, the growth was 98.1% (inactive).

In the case of `O=C(c1ccc(Nc2nccc(NCCCCNc3ccnc4cc(Cl)ccc34)n2)cc1)N1CCCCC1`, the growth was 91.5% (inactive).

Regarding `Cc1ccc(NCCN(C)C)c2c(=O)c3ccccc3sc12`, the growth was 54.8% (inactive).

In the case of `Cc1cc(NCCCCNc2ccnc3cc(Cl)ccc23)nc(Nc2ccc(C(=O)N3CCCC3)cc2)n1`, the growth was 115% (inactive).

With `CC(C)(C)n1cc(-c2ccnc(NCCCNS(=O)(=O)c3ccccc3)c2)c(-c2ccccc2)n1`, the growth was 94.1% (inactive).

For `Fc1ccc(CNc2c3ccccc3nc3ccccc23)cc1F`, the growth was 51.1% (inactive).

As to `c1c[nH]c(CNC2CCCCC2)c1`, the growth was 120% (inactive).

For `COc1cccc(-c2nn(-c3ccccc3)cc2-c2ccnc(NCCNC(=O)Nc3cccc(C(F)(F)F)c3)c2)c1`, the growth was 57.7% (inactive).

In the case of `O=C(NCCCNc1cc(-c2cn(-c3ccccc3)nc2-c2cccc(O)c2)ccn1)c1ccc(F)cc1`, the growth is 60.4% (inactive).

As for `Cc1cc(NCc2cc(Nc3ccnc4cc(Cl)ccc34)ccc2F)nc(Cl)n1`, the growth was 38.1% (inactive).

Regarding `NC(=O)c1ccc[n+](Cc2ccc(Cl)cc2Cl)c1`, the growth was 88.4% (inactive).

For the compound `Cc1cc(Cl)nc(NCc2cc(Nc3ccnc4cc(Cl)ccc34)ccc2F)n1`, the growth is 67.1% (inactive).

Turning to `COc1ccc(-c2ccc3c(c2)sc2nc(-c4ccc(F)cc4)cn23)cc1`, the growth was 75.6% (inactive).

For the compound `O=C(NCCCNc1cc(-c2cn(-c3ccccc3)nc2-c2cccc(O)c2)ccn1)c1ccccc1`, the growth was 67.3% (inactive).

In the case of `FC(F)(F)c1cc(Nc2ccc3cc(OCCCN4CCOCC4)ccc3n2)ccc1Cl`, the growth is 43.3% (inactive).

As for `COC(=O)[C@]12CC[C@@H](C)[C@H](C)[C@@H]1C1=CC[C@@H]3[C@@]4(C)C(C=O)=C[C@@](C)(COC(C)=O)C4=CC[C@@]3(C)[C@]1(C)CC2`, the growth was -8.72% (active).

The values are drawn from PubChem BioAssay (NCI).
